In PubChem BioAssay one finds cell count and z-score data, which are given here for seven compounds.

Several values for one entry are separate records, joined by “and”; a condition that tells them apart may be missing. Equal values may be shown once. Activity calls are given as the source filed them.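 Rule for the calls: active = z-score of at least 1.8 in each of two replicates, scored against plate mean and spread of sample wells; inactive = the rest.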

One assay in a line: viability loss with induced miR-34 in A549 – imaging, A549 dox-inducible miR-34, nuclei and caspase counts, primary screen (AID 1347080). Note: test concentration not given here. Conditions: A549 miR-34 inducible, Hoechst nuclei count, 48 h; measured here: total cells without miR-34 induction.
On to `CC1OC1P(=O)(O)O` (centres undefined), for which the cell count is 9890 and 12900.

Compound `CCCCCCCCCCCCCC(=O)O[C@@H]1[C@@H](C)[C@@]2(O)[C@@H](C=C(CO)C[C@]3(O)C(=O)C(C)=C[C@@H]23)[C@@H]2C(C)(C)[C@]12OC(C)=O` returned a cell count of 250. Still for that read-out and setting: in the case of `CC(N)C(=O)OC(C)(C)Cc1ccc(Cl)cc1` (centres undefined) it was 10300; in that of `C[N+]1(C)C2CC(OC(=O)[C@@H](CO)c3ccccc3)CC1C1OC12` (some centres undefined), 12100; in that of `CC[C@@]1(C2O[C@@H](C3O[C@@](O)(CC)[C@H](C)C[C@@H]3C)C[C@@H]2C)CC[C@H]([C@]2(C)CCC3(C[C@H](O)[C@@H](C)[C@@H]([C@H](C)[C@@H](OC)[C@H](C)C(=O)O)O3)O2)O1` (some centres undefined), 3340. On the same count and under the same terms, in the case of `N[C@@H](CC(=O)N1CCn2c(nnc2C(F)(F)F)C1)Cc1cc(F)c(F)cc1F` it was 13100.

The next assay is described as follows: galactose survival enhancers in mitochondrial complex I cybrids – cell-based, galactose medium, ATP luminescence, primary screen (AID 1645843).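 Note: positive z means more ATP and so rescue of galactose-driven cybrid death.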 Conditions: complex I mutant cybrid cells, 72 h, stronger effect = higher value.
Take `CC1OC1P(=O)(O)O` (centres undefined): the z-score was 0.665 (inactive). For `CC(N)C(=O)OC(C)(C)Cc1ccc(Cl)cc1` (centres undefined), the z-score was -0.85 (inactive).

With `CCn1cc(C(=O)O)c(=O)c2ccc(C)nc21`, the z-score is 0.725 (inactive) and 0.425 (inactive).
